# Tests used:
# [1] = target: Sphingosine kinase 1 (Homo sapiens) (UniProt Q9NYA1); conditions: at 1 µM;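 further: mean SPHK1 inhibition value reported from the GSK PKIS kinase panel screen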
# [2] = target: T1, Sphingosine kinase 2 (Homo sapiens) (UniProt Q9NRA0); conditions: at 0.1 µM
# T1 sequence (whole entry): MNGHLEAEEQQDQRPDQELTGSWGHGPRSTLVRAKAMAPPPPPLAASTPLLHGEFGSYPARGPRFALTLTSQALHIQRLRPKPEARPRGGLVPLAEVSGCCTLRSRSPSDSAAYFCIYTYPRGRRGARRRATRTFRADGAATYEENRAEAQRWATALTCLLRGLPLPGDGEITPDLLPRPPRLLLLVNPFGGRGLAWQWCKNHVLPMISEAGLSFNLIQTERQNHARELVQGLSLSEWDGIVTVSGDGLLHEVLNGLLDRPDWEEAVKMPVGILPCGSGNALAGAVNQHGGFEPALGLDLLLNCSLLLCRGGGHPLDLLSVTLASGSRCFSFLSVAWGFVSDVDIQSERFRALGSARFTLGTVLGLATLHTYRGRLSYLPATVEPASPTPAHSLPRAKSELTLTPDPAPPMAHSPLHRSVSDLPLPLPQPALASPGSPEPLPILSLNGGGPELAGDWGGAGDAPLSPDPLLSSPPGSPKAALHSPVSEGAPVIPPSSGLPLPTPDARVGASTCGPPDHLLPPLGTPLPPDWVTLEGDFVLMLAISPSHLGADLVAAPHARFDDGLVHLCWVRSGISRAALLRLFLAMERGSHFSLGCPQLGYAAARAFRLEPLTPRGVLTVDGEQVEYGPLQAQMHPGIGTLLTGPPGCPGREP
# [3] = target: T1, Sphingosine kinase 2 (Homo sapiens); conditions: at 1 µM
# [4] = target: Casein kinase II subunit alpha (Homo sapiens) (UniProt P68400); conditions: at 0.1 µM
# Casein kinase II subunit alpha (Homo sapiens), sequence (P68400 whole entry, looked up): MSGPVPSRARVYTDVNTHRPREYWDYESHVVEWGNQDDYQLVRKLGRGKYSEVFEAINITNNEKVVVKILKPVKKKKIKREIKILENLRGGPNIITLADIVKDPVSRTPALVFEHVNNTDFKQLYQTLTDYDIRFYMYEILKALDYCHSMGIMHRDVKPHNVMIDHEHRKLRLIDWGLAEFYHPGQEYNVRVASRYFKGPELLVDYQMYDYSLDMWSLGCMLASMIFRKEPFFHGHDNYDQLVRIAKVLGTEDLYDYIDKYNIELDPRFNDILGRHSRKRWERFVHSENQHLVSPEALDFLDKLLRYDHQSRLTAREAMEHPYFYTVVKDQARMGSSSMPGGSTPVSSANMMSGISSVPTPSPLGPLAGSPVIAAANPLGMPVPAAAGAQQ
# [5] = target: Casein kinase II subunit alpha (Homo sapiens) (UniProt P68400); conditions: at 1 µM
# [6] = target: T2, Inhibitor of nuclear factor kappa-B kinase subunit alpha (Homo sapiens) (UniProt O15111); conditions: at 0.1 µM
# T2 sequence (whole entry): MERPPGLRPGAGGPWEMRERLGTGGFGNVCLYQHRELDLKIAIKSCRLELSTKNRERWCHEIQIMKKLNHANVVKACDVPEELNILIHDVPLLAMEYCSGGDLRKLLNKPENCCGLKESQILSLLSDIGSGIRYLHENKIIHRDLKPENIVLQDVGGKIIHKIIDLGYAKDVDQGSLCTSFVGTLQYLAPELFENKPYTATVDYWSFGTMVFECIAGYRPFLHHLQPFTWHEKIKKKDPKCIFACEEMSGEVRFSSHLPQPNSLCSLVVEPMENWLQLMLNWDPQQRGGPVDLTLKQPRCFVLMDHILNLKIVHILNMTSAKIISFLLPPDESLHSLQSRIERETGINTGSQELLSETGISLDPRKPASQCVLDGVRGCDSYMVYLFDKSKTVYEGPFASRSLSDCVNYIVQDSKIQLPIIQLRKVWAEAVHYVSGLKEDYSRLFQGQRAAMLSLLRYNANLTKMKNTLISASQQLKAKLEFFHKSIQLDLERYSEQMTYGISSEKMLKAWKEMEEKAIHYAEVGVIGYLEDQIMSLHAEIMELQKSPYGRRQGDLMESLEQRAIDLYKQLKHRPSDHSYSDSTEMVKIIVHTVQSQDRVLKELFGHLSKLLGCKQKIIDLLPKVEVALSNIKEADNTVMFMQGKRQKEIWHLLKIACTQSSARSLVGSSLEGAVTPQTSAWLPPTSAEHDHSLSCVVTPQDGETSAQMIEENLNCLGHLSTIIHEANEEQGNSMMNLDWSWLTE
# [7] = target: T2, Inhibitor of nuclear factor kappa-B kinase subunit alpha (Homo sapiens); conditions: at 1 µM
# [8] = target: T3, Inhibitor of nuclear factor kappa-B kinase subunit beta (Homo sapiens) (UniProt O14920); conditions: at 0.1 µM
# T3 sequence (whole entry): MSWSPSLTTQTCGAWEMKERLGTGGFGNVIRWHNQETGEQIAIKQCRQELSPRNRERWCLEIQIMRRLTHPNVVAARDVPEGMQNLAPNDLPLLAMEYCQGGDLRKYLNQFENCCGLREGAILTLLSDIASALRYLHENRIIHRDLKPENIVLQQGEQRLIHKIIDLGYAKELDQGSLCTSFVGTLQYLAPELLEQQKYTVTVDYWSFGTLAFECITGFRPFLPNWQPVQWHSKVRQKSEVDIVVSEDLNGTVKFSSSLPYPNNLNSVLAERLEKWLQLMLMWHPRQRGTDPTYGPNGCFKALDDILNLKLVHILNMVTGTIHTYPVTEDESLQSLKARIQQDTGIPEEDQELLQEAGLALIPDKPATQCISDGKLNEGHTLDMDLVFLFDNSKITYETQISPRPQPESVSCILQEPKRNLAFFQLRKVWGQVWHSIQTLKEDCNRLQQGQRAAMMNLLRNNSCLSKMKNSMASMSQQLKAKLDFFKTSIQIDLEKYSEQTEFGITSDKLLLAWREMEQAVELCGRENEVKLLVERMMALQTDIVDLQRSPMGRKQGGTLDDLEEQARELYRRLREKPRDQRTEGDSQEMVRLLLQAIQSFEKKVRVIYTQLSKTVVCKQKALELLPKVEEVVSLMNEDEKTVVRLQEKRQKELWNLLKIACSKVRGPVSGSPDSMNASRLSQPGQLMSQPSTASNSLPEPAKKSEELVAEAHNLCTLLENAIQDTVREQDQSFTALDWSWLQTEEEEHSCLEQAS
# [9] = target: T3, Inhibitor of nuclear factor kappa-B kinase subunit beta (Homo sapiens); conditions: at 1 µM
# [10] = target: T4, Inhibitor of nuclear factor kappa-B kinase subunit epsilon (Homo sapiens) (UniProt Q14164); conditions: at 0.1 µM
# T4 sequence (whole entry): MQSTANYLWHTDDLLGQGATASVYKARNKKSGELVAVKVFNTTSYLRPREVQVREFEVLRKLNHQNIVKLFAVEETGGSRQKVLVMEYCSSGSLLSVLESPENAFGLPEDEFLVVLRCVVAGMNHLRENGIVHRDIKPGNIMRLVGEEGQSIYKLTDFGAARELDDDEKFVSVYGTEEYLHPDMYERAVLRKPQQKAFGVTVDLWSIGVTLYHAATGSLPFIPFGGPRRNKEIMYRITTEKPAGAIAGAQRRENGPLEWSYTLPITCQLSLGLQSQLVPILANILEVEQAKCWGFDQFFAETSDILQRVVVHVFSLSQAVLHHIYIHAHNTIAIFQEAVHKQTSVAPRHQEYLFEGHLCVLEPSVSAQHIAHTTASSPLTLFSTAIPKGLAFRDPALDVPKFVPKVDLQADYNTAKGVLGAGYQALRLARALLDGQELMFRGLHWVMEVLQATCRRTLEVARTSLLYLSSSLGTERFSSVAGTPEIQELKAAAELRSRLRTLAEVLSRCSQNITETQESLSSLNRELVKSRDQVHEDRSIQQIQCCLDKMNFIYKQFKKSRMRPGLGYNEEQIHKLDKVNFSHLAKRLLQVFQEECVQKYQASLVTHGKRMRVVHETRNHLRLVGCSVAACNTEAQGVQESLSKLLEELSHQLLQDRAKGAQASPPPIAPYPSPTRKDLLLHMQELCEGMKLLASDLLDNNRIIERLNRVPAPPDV
# [11] = target: T4, Inhibitor of nuclear factor kappa-B kinase subunit epsilon (Homo sapiens); conditions: at 1 µM
# [12] = target: T5, Serine/threonine-protein kinase Nek1 (Homo sapiens) (UniProt Q96PY6); conditions: at 0.1 µM
# T5 sequence (whole entry): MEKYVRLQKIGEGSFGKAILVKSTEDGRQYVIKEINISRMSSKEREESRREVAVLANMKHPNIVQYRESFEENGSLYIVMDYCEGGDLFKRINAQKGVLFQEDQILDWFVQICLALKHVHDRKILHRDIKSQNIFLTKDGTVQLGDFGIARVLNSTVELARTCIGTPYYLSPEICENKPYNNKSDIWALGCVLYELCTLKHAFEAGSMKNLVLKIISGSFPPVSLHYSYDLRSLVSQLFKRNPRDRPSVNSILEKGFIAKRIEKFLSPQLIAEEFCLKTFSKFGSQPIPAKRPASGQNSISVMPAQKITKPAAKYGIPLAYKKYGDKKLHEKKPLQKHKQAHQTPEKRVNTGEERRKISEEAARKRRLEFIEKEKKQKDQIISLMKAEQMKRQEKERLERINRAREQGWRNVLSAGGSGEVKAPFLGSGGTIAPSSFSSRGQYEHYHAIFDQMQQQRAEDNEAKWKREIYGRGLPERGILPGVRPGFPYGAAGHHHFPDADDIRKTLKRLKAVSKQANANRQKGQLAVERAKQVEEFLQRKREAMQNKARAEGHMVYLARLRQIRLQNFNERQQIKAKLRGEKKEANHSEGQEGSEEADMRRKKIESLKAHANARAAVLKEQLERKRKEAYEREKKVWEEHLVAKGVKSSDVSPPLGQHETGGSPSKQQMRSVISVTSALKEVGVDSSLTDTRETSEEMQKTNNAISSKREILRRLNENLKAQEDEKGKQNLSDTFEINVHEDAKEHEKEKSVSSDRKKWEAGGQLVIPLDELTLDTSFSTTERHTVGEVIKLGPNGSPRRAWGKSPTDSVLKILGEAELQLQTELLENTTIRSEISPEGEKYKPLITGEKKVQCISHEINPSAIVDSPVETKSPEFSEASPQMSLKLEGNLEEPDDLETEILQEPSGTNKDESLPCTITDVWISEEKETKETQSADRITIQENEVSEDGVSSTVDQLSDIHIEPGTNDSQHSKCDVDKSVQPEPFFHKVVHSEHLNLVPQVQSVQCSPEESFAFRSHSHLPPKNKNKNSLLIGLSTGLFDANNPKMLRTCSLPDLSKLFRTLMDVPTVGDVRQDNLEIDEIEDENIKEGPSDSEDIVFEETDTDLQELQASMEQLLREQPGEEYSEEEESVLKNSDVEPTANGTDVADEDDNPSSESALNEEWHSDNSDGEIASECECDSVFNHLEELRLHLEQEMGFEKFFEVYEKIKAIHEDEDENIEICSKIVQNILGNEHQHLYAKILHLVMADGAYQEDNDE
# [13] = target: T5, Serine/threonine-protein kinase Nek1 (Homo sapiens); conditions: at 1 µM
# [14] = target: T6, Serine/threonine-protein kinase Nek2 (Homo sapiens) (UniProt P51955); conditions: at 0.1 µM
# T6 sequence (whole entry): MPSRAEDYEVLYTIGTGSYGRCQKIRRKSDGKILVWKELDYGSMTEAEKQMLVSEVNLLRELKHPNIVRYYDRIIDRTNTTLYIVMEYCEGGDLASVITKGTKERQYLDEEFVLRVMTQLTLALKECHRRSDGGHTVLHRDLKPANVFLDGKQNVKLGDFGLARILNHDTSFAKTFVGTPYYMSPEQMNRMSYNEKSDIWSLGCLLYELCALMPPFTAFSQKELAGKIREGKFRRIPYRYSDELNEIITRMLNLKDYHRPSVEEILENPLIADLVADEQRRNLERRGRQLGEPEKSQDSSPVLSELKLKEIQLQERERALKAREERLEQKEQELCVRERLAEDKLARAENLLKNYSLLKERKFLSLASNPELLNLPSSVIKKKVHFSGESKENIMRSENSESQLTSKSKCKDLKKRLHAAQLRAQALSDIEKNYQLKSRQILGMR
# [15] = target: T6, Serine/threonine-protein kinase Nek2 (Homo sapiens); conditions: at 1 µM
# [16] = target: Serine/threonine-protein kinase Nek6 (Homo sapiens) (UniProt Q9HC98); conditions: at 0.1 µM
# Serine/threonine-protein kinase Nek6 (Homo sapiens), sequence (Q9HC98 whole entry): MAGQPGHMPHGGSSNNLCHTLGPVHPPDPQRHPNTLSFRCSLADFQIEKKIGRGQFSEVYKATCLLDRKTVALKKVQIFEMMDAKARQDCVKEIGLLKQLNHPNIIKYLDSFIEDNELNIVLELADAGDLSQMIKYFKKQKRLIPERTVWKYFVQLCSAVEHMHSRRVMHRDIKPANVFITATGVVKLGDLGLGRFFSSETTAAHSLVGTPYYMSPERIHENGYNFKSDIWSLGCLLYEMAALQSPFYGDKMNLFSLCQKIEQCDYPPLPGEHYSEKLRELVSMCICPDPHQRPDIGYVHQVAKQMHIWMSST
# [17] = target: Serine/threonine-protein kinase Nek6 (Homo sapiens) (UniProt Q9HC98); conditions: at 1 µM
# [18] = target: Serine/threonine-protein kinase Nek7 (Homo sapiens) (UniProt Q8TDX7); conditions: at 0.1 µM
# Serine/threonine-protein kinase Nek7 (Homo sapiens), sequence (Q8TDX7 whole entry, looked up): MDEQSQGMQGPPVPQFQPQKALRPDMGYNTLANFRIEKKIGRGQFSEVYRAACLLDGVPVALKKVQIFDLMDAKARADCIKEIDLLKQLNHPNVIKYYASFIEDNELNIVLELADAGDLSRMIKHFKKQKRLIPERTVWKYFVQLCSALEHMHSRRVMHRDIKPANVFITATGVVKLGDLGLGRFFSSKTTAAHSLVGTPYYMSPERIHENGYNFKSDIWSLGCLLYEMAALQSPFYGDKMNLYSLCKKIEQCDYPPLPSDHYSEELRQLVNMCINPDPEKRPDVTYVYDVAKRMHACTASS
# [19] = target: Serine/threonine-protein kinase Nek7 (Homo sapiens) (UniProt Q8TDX7); conditions: at 1 µM
# [20] = target: T7, Serine/threonine-protein kinase Nek9 (Homo sapiens) (UniProt Q8TD19); conditions: at 0.1 µM;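 further: reported value is the mean percent inhibition of NEK9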
# T7 sequence (whole entry): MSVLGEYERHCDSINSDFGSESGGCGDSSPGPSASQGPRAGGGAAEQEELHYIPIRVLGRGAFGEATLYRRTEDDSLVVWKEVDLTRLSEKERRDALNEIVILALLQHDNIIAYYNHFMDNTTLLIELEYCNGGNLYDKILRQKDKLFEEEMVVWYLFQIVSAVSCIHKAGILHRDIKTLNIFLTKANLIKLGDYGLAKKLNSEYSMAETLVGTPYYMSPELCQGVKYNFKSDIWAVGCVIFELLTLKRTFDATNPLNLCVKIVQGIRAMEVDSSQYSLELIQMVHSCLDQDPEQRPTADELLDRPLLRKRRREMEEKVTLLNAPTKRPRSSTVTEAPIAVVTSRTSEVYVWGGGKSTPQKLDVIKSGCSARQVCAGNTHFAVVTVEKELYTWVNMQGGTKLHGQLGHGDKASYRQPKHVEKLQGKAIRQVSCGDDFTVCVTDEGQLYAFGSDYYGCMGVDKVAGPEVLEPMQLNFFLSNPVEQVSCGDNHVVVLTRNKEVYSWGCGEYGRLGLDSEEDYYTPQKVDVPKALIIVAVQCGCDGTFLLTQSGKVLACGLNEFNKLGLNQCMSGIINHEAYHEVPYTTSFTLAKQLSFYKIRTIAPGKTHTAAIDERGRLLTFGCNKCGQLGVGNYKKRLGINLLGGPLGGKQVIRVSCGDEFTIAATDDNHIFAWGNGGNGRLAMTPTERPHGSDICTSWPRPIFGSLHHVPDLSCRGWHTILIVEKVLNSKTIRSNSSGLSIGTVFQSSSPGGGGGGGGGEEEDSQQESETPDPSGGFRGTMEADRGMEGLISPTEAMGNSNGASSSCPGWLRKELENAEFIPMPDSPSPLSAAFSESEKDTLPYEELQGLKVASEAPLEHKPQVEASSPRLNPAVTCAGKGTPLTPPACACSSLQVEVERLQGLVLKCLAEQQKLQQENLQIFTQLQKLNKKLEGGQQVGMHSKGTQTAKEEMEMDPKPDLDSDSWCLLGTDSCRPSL
# Sphingosine kinase 1 (Homo sapiens), sequence (Q9NYA1 whole entry): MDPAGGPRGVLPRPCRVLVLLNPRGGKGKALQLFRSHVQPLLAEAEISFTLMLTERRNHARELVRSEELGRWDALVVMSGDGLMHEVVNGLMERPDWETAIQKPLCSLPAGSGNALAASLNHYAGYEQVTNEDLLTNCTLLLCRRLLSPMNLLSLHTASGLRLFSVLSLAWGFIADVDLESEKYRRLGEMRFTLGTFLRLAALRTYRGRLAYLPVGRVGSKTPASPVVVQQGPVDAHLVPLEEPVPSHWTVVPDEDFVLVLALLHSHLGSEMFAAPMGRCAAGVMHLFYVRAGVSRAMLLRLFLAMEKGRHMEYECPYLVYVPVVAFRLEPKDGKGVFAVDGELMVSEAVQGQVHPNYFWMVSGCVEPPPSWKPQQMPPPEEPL
structure (smiles),measurement,setting,value
CCS(=O)(=O)c1ccc(OC)c(Nc2ncc(-c3cccc(-c4ccccc4F)c3)o2)c1,inhibition,[1],0.74%
same,inhibition,[2],0.06%
same,inhibition,[3],-2.48%
same,inhibition,[4],1.79%
same,inhibition,[5],4.95%
same,inhibition,[6],3.18%
same,inhibition,[7],3.18%
same,inhibition,[8],0.01%
same,inhibition,[9],-1.42%
same,inhibition,[10],-1.02%
same,inhibition,[11],0.08%
same,inhibition,[12],1.03%
same,inhibition,[13],1.67%
same,inhibition,[14],0.99%
same,inhibition,[15],-0.68%
same,inhibition,[16],1.36%
same,inhibition,[17],-2.09%
same,inhibition,[18],1.63%
same,inhibition,[19],-0.61%
same,inhibition,[20],-0.87%

# — ChEMBL document CHEMBL1961873, “Compounds: GSK PKIS; Assays: Nanosyn kinase panel” (2012)
